Data as given in PubChem BioAssay (NCATS).
Where “and” joins values, the source holds several entries; their conditions need not be identical. Equal values may be shown once. Results filed as inconclusive are left out. Where a call stands in place of a potency, no number is given. Calls of active or inactive are those of the source. Calls follow the shape of the dose curve; as a rule, active = well fitted inhibition curve with a large enough effect; inconclusive = small, poorly fitted or top-dose-only effect; inactive = flat fitted curve, though single readings scatter. Where a SMILES comes first, the peptide text is derived from it. [ ]: non-standard residue; d: D form. Hyp = O=C(O)[CH]1C[CH](O)CN1; Phe(ol) = N[CH](CO)Cc1ccccc1; Iva = CC[C](C)(N)C(=O)O; Aib = CC(C)(N)C(=O)O

Experiment: P-glycoprotein substrates identified in KB-8-5-11 adenocarcinoma cell line, qHTS therapeutic library screen (AID 1346987); also: nearly all actives have a fitted effect of over 65% in size
Details: KB-8-5-11 (P-gp overexpressing) viability, CellTiter-Glo, 72 h; series mostly up to 44.5 µM
Outline: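 In this qHTS, P-gp-rich KB-8-5-11 cells received library compounds across a concentration range. Viability was quantified by luminescence after 72 h at 37 degree C.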
Potency is read from the fitted curve at half-maximal effect.

SMILES	activity change, negative = cytotoxicity	Potency
CCC(C)(NC(=O)C(CCC(N)=O)NC(=O)C1CC(O)CN1C(=O)C(C)(C)NC(=O)C(C)(C)NC(=O)C(CC(C)C)NC(=O)CNC(=O)C(NC(=O)C(C)(C)NC(=O)C(C)(C)NC(=O)C(C)(C)NC(=O)C(Cc1ccccc1)NC(C)=O)C(C)C)C(=O)N1CC(O)CC1C(=O)NC(C)(C)C(=O)NC(CO)Cc1ccccc1 (stereo not given) (Ac-F[Aib][Aib][Aib]VGL[Aib][Aib][Hyp]Q[Iva][Hyp][Aib][Phe(ol)]; configuration not given here)	-10.8% [at 9.29 µM] (inactive)	–
C[C@@H]1C[C@H]2O[C@@]3(O[C@@H]2C(C)(C)O)C(O)[C@@]2(C)C4CCC5C(C)(C)[C@@H](O[C@H]6OC[C@H](O)[C@@H](O)[C@@H]6O)CC[C@@]56C[C@@]46CC[C@]2(C)C13 (stereo not given in full)	–	inactive
CCC(C)[C@H]1O[C@]2(C=C[C@@H]1C)C[C@@H]1C[C@@H](C/C=C(\C)[C@@H](O[C@H]3C[C@H](OC)[C@@H](O[C@H]4C[C@H](OC)[C@H](NC(C)=O)[C@H](C)O4)[C@H](C)O3)[C@@H](C)/C=C/C=C3\CO[C@@H]4[C@H](O)C(C)=C[C@@H](C(=O)O1)[C@]34O)O2 (stereo not given in full)	–	5.17 µM (active) and 18.4 µM (active)
CCNC(=O)N1CCCN(c2ccc(C(=O)NCCc3ccc(Cl)cc3Cl)cc2NC(=O)c2cccc(Cl)c2)CC1	–	inactive
Cc1cc(-c2ncc(-c3cccnc3)cc2/C=C/c2ccccc2)cnc1-c1cccnc1	–	10.3 µM (active)
COC(=O)c1ccnc(-c2cc(C(=O)Nc3ccc(C4(N)CC4)cc3)ccn2)c1	–	inactive
CC(=O)NC(C(=O)O[C@H]1CCC(C)(C)[C@@H]2CC=C3C(=O)OCC3(O)[C@@]12C)C(C)C (stereo not given in full)	–	inactive
O=C(CN1C2=NCCN2c2ccccc21)c1ccc(-c2ccccc2)cc1	–	16.4 µM (active)
O=C(COc1ccc(C(=O)c2ccccc2)cc1)NC1CCN(Cc2ccccc2)CC1	–	inactive
CCOc1ccc(Cc2nc(-c3c(C)nc4ccccn34)cs2)cc1	–	0.0184 µM (active)
